In PubChem BioAssay one finds inhibition data, which are given here for 39 molecules.

The structures appear in SMILES notation. The source made the active and inactive calls. How the calls were made is not given here.

In this assay the target is Pantothenate synthetase (Mycobacterium tuberculosis (strain ATCC 25618 / H37Rv)) (UniProt P9WIL5). In words: Recombinant Mtb pantothenate synthetase (PanC) inhibitors, coupled enzyme, confirmatory (AID 375).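 Further: 0% = full reaction with vehicle and 100% = no enzyme background.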 The note with it: coupled enzyme assay; at 10 µM, stronger effect = higher value.
Sequence of Pantothenate synthetase (Mycobacterium tuberculosis (strain ATCC 25618 / H37Rv)) (P9WIL5 whole entry, looked up): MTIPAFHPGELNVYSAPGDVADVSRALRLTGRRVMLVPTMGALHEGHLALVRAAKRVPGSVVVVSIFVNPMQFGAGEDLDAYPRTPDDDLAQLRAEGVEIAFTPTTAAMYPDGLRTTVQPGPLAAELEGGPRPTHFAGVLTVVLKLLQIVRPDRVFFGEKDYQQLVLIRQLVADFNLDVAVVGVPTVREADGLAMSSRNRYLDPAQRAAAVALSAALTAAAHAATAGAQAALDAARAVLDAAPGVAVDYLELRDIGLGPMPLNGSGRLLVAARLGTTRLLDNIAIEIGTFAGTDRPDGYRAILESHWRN
Take `CCSc1nnc2c(n1)OC=Nc1ccc(Br)cc1-2`: the inhibition (usually the share of the control response that was lost under treatment) is 2% (inactive).
In the case of `CCn1c(SCC(=O)Nc2nnc(C)s2)nnc1-c1ccncc1` it was 1% (inactive).
The same measure for `Cc1ccc(N(C(=O)c2ccncc2)C2C=CS(=O)(=O)C2)cc1` (centres undefined): 5% (inactive); for `CCOC(=O)C1CCN(c2c(Nc3ccc4c(c3)OCCO4)c(=O)c2=O)CC1`: 0% (inactive).
In the case of `C=CCn1c(N)c(C(=O)NCCC2=CCCCC2)sc1=S` it was 0% (inactive); in that of `Cc1cc(NC(=O)c2cnn3cccnc23)no1`, 3% (inactive).
`O=C(CCn1c(=O)oc2ccccc21)NCc1ccco1`: the inhibition is 1% (inactive).
`CCC(=O)N/C(N)=N/c1nc(C)c2cc(OC)ccc2n1`: the inhibition was 0% (inactive).
The same measure for `c1ccc2c(c1)CNC1(CCCCC1)C2`: 3% (inactive).
As to `Cc1cccn2c(=O)c3cc(C#N)c(=O)n(CCCN4CCOCC4)c3nc12`, the inhibition was 0% (inactive).
As to `Cc1cccc(N2CCN(C(=O)Cn3ccc4ccccc4c3=O)CC2)c1C`, the inhibition was 0% (inactive).
For the molecule `CCOC(=O)N1CCN(C(=O)CCc2ccc(S(=O)(=O)NCCc3ccccc3)cc2)CC1`, the inhibition was 3% (inactive).
On to `COc1ccc2nc3oc(C(=O)N4CCCCC4)cc3cc2c1`, for which the inhibition is 12% (inactive).
`Cc1nnc(SCC(=O)Nc2c(Cl)cccc2Cl)[nH]c1=O`: the inhibition is 0% (inactive).
Turning to `O=C(NS(=O)(=O)c1ccc(NC(=O)C2CCCO2)cc1)c1ccccc1` (centres undefined), the inhibition is 0% (inactive).
Consider `Cc1ccc(NC(=O)c2ccc(NS(=O)(=O)c3c(C)noc3C)cc2)cc1C`, for which the inhibition was 0% (inactive).
For `Cc1ccccc1Cc1c(C)nc2c(C(=O)N3CCN(Cc4ccc5c(c4)OCO5)CC3)cnn2c1C`, the inhibition was 5% (inactive).
As for `O=C(Cc1nc2ccccc2s1)c1ccc(O)cc1O`, the inhibition was 8% (inactive).
In the case of `CCc1c(C(=O)N2CCOCC2)csc1C` it was 0% (inactive); in that of `Cc1ccc(N(CC(=O)NCC2CCCO2)S(C)(=O)=O)cc1Cl` (centres undefined), 0% (inactive).
`CCOC(=O)C1CCN(C(=O)COc2ccc(S(=O)(=O)NC(C)C)cc2Cl)CC1`: the inhibition is 0% (inactive).
In the case of `O=C(C1COc2ccccc2O1)N1CCCC1` (centres undefined) it was 0% (inactive); in that of `COC(=O)CCn1nnc(-c2cccs2)n1`, 1% (inactive); in that of `CCCCOC(=O)CN1C(=O)c2ccc(C(=O)OCCCC)cc2C1=O`, 0% (inactive).
As for `Cc1ccc(S(=O)(=O)CC2CSc3nnc(C)c(=O)n32)cc1` (centres undefined), the inhibition is 0% (inactive).
In the case of `NC(=O)c1ccsc1NC(=O)COC(=O)Cc1ccsc1` it was 3% (inactive); in that of `COCCn1c(=O)[nH]c2cc(C(=O)NCCCN3CCN(c4ccc(F)cc4)CC3)ccc2c1=O`, 0% (inactive); in that of `CCOc1ccc(NC(=O)CN2CCN(CC(=O)Nc3ccc(F)c(F)c3)CC2)cc1`, 0% (inactive).
The same measure for `O=C1OCCC1Sc1ncnc2sccc12` (centres undefined): 0% (inactive).
As to `COC(=O)[C@H](C)NC(=O)Nc1cccc(C(F)(F)F)c1`, the inhibition is 0% (inactive).
The same measure for `CCOC(=O)c1c(-c2ccc(C)o2)csc1NC(=O)COC(=O)c1cccs1`: 5% (inactive); for `CCN(CC)c1ccc2c(C)c(-c3ccc(N)cc3)c(=O)oc2c1`: 10% (inactive).
In the case of `COC(=O)Nc1nc2ccc(C(=O)c3ccccc3)cc2[nH]1`, the inhibition was 1% (inactive).
In the case of `Nc1nc(N2CCN(C/C=C/c3ccccc3)CC2)nc2ccccc12` it was 7% (inactive); in that of `C/C=C/COC(=O)c1[nH]c2c(c1C)C(=O)CC(c1ccco1)C2` (centres undefined), 6% (inactive); in that of `COc1cccc(NC(=O)N(CCCN2CCOCC2)C(C)c2cc3cccc(OC)c3o2)c1` (centres undefined), 0% (inactive).
The same measure for `O=C(c1cccc(C(=O)N2CCN(c3ccccc3)CC2)c1)N1CCN(c2ccccc2)CC1`: 0% (inactive).
For the molecule `CCCCn1c(=O)[nH]c(=O)c2c1nc(-c1ccncc1)n2CCOC`, the inhibition is 1% (inactive).
In the case of `CC1(C)NC(=O)N(CC(O)CN2CCCC2)C1=O` (centres undefined) it was 2% (inactive).
